# The supplement of paper PMC10849652
# About 7,900 targets were measured; listed, in parts, are those with a hit and a random draw of the rest. About 0.6% of all pairs of compound and target were hits. Unmarked numbers belong to inactive results.
# Legend:
# Assay in all cases: log2 fold change, soluble protein after heating vs DMSO (PISA); higher = thermal stabilisation; K562 cells, 10 uM, 30 min; active = over 0.2 and 3.5 SD of the protein, either way, in both replicates (recomputed)
# [1] = compound: CC[C@@H]1C(=O)N(C)c2cnc(Nc3ccc(C(=O)NC4CCN(C)CC4)cc3OC)nc2N1C1CCCC1
# Outline: (§1)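 Quantification of soluble protein used TMTpro 16plex LC-MS/MS, with channel sums equalised. Samples were the supernatant after 21,000xg for 90 min of pooled aliquots from K562 cells (2×10^6 cells/mL) treated with 10 μM compound for 30 min, heated for 3 min over 48°C-58°C, and extracted in PBS with 0.5% NP-40 at 4°C. Values, from duplicates, describe thermal stability against control samples on a log2 fold-change scale.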
# volasertib = compound: CC[C@@H]1C(=O)N(C)c2cnc(Nc3ccc(C(=O)N[C@H]4CC[C@H](N5CCN(CC6CC6)CC5)CC4)cc3OC)nc2N1C(C)C [volasertib]
# Outline: as §1
# [2] = compound: CC[C@H](C)N1C=C(C2=C(C=C(C=C21)C3=CN=C(C=C3)N4CCNCC4)C(=O)NCC5=C(C=C(NC5=O)C)C)C
# Outline: as §1
# epoxomicin = compound: CC[C@H](C)[C@@H](C(=O)N[C@@H]([C@@H](C)O)C(=O)N[C@@H](CC(C)C)C(=O)[C@]1(CO1)C)NC(=O)[C@H]([C@@H](C)CC)N(C)C(=O)C [epoxomicin]
# Outline: as §1
# [3] = compound: CCn1c(C(=O)N(C2CC2)C2CC2)cc2c3c(ncn3C)c(Nc3cc(C)n(C)n3)nc21
# Outline: as §1
# [4] = compound: CCn1cc(-c2ccnc3[nH]c(-c4cccc(CN(C)C)c4)cc23)c(-c2ccc(NC(=O)N(C)C)cc2)n1
# Outline: as §1
# [5] = compound: CN(C)CC(=O)Nc1ccc2[nH]c(=O)c3ccccc3c2c1
# Outline: as §1
# rosiglitazone = compound: CN(CCOC1=CC=C(C=C1)C[C@H]2C(=O)NC(=O)S2)C3=CC=CC=N3 (racemic) [rosiglitazone]
# Outline: as §1
# [6] = compound: CN1C2=C(C3=C1C(=O)N(N=C3)CC4=CC(=CC=C4)N)SC(=C2)S(=O)C
# Outline: as §1
# [7] = compound: CN1CCC(CNc2ccc3ncc(-c4cccc(OC(F)(F)F)c4)n3n2)CC1
# Outline: as §1
# saracatinib = compound: CN1CCN(CCOc2cc(OC3CCOCC3)c3c(Nc4c(Cl)ccc5c4OCO5)ncnc3c2)CC1 [saracatinib]
# Outline: as §1
# sotrastaurin = compound: CN1CCN(c2nc(C3=C(c4c[nH]c5ccccc45)C(=O)NC3=O)c3ccccc3n2)CC1 [sotrastaurin]
# Outline: as §1
# alvocidib = compound: CN1CC[C@H](c2c(O)cc(O)c3c(=O)cc(-c4ccccc4Cl)oc23)[C@H](O)C1 [alvocidib]
# Outline: as §1
# Tubastatin A = compound: CN1CCc2c(c3ccccc3n2Cc2ccc(C(=O)NO)cc2)C1 [Tubastatin A]
# Outline: as §1
# [8] = compound: CNC(=O)C1=CC=CC=C1NC2=NC(=NC=C2Cl)NC3=C(C=C(C=C3)N4CCOCC4)OC
# Outline: as §1
# defactinib = compound: CNC(=O)c1ccc(Nc2ncc(C(F)(F)F)c(NCc3nccnc3N(C)S(C)(=O)=O)n2)cc1 [defactinib]
# Outline: as §1
# rucaparib = compound: CNCc1ccc(-c2[nH]c3cc(F)cc4c3c2CCNC4=O)cc1 [rucaparib]
# Outline: as §1
# [9] = compound: CNc1nc(-c2ccc3c(N)n[nH]c3c2)cc(N2C[C@@H](C(=O)NC3CCCCC3)CC[C@H]2C)n1
# Outline: as §1
# encorafenib = compound: COC(=O)N[C@@H](C)CNc1nccc(-c2cn(C(C)C)nc2-c2cc(Cl)cc(NS(C)(=O)=O)c2F)n1 [encorafenib]
# Outline: as §1
# [10] = compound: COC(=O)[C@H](CCSC)NC(=O)C1=C(C=C(C=C1)NC[C@H](CS)N)C2=CC=CC=C2
# Outline: as §1
# Sequence of UniProt Q96JM3 (Q96JM3 whole entry, looked up): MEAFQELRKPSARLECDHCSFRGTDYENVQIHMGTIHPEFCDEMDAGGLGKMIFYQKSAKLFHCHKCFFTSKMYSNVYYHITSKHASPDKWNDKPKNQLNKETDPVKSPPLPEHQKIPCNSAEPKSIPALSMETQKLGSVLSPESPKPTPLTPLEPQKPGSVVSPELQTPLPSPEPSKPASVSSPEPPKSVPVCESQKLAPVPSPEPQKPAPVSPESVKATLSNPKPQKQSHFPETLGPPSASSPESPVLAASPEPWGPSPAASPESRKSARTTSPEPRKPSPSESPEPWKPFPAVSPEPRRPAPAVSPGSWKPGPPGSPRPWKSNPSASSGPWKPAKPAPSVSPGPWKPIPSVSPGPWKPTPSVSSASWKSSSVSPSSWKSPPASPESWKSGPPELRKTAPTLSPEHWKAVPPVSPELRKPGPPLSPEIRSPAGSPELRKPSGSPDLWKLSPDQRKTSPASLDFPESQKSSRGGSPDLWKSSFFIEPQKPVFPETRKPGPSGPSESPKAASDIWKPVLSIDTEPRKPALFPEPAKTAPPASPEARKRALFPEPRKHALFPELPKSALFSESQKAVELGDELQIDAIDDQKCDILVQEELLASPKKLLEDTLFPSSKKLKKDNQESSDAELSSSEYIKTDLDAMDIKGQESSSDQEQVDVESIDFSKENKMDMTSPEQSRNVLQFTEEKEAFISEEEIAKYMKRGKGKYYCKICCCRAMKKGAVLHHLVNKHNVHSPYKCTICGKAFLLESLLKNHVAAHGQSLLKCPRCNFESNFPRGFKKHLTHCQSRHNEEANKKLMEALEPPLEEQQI
# Sequence of UniProt P19397 (P19397 whole entry, looked up): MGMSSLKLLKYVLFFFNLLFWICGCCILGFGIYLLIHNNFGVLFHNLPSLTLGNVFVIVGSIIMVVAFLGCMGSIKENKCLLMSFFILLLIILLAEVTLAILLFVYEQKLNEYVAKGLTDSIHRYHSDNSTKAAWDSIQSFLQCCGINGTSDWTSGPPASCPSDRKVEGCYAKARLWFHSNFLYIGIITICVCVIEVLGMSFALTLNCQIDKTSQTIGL
# Sequence of UniProt P14854 (P14854 whole entry, looked up): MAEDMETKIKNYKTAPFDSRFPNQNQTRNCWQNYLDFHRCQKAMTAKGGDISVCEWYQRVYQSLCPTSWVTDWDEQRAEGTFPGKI
# Sequence of UniProt P68400 (P68400 whole entry, looked up): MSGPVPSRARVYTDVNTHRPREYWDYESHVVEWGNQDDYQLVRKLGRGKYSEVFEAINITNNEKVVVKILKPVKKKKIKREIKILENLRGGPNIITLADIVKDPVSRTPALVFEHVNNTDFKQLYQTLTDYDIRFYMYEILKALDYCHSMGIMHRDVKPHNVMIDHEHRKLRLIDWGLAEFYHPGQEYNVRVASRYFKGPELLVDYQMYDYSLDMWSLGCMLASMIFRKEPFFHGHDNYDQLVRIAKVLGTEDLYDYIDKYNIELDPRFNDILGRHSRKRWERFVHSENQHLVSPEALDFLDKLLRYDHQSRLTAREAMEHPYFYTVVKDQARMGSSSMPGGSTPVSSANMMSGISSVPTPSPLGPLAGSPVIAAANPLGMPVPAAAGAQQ
# Sequence of UniProt P61024 (P61024 whole entry, looked up): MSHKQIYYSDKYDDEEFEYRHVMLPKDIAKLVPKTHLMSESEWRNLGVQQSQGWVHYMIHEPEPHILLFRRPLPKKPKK
# Sequence of UniProt P23786 (P23786 whole entry, looked up): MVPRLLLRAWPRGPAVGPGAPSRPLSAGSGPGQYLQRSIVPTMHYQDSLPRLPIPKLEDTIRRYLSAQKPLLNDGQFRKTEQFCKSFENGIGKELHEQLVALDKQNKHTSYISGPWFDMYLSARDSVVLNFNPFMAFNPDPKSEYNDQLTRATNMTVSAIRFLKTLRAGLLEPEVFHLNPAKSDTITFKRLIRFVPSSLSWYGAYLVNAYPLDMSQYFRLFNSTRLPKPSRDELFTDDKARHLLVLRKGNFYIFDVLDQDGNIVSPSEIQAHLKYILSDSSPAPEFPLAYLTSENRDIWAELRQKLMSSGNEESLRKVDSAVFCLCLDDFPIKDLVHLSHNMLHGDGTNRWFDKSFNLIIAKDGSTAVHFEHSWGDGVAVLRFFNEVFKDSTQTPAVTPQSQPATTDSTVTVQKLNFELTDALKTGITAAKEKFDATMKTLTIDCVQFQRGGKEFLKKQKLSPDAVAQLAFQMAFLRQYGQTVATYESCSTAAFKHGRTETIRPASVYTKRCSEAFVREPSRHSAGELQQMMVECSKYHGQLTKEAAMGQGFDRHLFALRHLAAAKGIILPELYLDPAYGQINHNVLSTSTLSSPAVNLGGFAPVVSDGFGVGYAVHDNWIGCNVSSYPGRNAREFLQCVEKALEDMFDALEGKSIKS
# Sequence of UniProt P10606 (P10606 whole entry, looked up): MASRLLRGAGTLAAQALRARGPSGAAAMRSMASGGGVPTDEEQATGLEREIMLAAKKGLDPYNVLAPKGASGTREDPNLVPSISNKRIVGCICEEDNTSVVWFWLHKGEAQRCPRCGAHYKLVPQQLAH
# Sequence of UniProt Q9UKF6 (Q9UKF6 whole entry, looked up): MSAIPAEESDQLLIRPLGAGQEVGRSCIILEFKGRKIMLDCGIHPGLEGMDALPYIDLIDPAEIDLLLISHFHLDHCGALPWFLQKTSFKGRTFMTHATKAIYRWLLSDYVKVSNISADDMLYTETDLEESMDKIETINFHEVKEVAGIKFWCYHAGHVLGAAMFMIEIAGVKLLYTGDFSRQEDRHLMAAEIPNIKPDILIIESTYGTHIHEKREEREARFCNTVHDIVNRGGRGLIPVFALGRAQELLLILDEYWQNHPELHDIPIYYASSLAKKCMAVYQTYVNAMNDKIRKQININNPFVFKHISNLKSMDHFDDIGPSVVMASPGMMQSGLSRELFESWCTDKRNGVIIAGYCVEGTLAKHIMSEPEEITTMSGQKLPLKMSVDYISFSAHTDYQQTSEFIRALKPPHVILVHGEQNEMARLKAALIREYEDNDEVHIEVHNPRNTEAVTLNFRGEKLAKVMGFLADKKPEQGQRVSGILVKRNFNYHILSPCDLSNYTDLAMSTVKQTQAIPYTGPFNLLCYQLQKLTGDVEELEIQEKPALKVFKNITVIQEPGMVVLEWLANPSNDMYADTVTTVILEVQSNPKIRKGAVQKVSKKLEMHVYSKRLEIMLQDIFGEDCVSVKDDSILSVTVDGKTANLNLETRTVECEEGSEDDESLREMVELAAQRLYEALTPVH
# Sequence of UniProt Q16740 (Q16740 whole entry, looked up): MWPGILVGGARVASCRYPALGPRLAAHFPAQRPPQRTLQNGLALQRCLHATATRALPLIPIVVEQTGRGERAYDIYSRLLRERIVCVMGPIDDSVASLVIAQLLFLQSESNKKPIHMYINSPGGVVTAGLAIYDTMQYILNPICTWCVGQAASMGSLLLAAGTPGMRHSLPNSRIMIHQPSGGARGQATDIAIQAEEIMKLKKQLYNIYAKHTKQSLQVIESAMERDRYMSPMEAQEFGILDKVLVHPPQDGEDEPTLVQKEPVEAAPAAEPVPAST
# Sequence of UniProt Q9Y6H1 (Q9Y6H1 whole entry, looked up): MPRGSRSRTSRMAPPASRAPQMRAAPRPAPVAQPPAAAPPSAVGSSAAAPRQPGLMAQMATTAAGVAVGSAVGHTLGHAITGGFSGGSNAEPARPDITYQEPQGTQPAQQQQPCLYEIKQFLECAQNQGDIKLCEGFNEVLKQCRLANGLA
# Sequence of UniProt Q9NZN8 (Q9NZN8 whole entry, looked up): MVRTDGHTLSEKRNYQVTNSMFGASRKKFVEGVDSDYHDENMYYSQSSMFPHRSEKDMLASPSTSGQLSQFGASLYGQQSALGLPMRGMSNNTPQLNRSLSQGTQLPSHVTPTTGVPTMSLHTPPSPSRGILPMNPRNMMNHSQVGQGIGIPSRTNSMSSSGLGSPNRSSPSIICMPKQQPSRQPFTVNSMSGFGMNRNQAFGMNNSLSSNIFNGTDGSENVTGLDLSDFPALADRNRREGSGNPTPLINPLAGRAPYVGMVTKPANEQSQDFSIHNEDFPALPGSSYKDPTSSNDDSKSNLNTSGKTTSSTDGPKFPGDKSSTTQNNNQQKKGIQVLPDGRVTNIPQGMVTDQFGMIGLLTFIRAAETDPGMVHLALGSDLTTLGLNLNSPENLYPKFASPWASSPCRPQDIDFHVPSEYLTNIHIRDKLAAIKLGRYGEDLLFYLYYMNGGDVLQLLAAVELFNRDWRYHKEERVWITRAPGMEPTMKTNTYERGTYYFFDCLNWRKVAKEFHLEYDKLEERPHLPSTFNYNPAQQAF
# Sequence of UniProt Q96KA5 (Q96KA5 whole entry, looked up): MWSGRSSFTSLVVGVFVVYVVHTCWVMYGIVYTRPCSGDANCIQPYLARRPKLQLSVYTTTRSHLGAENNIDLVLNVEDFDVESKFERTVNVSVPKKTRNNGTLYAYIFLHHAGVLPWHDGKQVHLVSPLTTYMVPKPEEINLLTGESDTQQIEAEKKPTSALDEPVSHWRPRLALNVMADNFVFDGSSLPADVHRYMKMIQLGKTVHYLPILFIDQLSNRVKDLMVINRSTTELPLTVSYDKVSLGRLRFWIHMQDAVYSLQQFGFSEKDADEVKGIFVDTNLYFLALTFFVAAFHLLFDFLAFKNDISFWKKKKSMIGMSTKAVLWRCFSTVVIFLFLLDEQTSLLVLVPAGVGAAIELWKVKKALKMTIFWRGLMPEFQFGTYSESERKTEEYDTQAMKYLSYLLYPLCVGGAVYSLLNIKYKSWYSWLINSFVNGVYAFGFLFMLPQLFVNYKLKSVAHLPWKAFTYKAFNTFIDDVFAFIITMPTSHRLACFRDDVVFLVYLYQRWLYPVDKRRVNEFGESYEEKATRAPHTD
# Sequence of UniProt P06493 (P06493 whole entry, looked up): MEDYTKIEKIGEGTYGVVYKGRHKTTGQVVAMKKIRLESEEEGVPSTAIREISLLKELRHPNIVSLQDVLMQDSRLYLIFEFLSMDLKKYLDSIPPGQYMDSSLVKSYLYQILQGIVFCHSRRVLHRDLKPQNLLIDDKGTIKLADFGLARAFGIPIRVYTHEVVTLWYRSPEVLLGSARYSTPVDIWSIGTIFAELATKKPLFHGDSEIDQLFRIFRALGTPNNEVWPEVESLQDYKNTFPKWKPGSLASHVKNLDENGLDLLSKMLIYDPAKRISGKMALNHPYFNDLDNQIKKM
Target,log2 fold change [1],log2 fold change (volasertib),log2 fold change [2],log2 fold change (epoxomicin),log2 fold change [3],log2 fold change [4],log2 fold change [5],log2 fold change (rosiglitazone),log2 fold change [6],log2 fold change [7],log2 fold change (saracatinib),log2 fold change (sotrastaurin),log2 fold change (alvocidib),log2 fold change (Tubastatin A),log2 fold change [8],log2 fold change (defactinib),log2 fold change (rucaparib),log2 fold change [9],log2 fold change (encorafenib),log2 fold change [10]
COX6B1 (UniProt P14854),0.036,0.023,-0.013,0.333,0.046,-0.014,-0.081,0.013,-0.054,0.038,0.024,-0.012,0.039,-0.069,0.015,-0.023,0.022,-0.061,-0.043,0.008
CDK1 (UniProt P06493),-0.03,-0.05,0.017,0.055,-0.002,0,0.03,0.032,0.005,-0.108,0.007,-0.045,-0.063,0.018,-0.043,-0.118,0.013,0.01,-0.01,0.003
CLPTM1L (UniProt Q96KA5),-0.067,-0.185,0.005,0.013,0.009,-0.051,0.023,0.054,-0.023,-0.188,0.11,-0.013,0.008,-0.008,-0.057,-0.042,-0.011,-0.099,0.021,0.043
CNOT2 (UniProt Q9NZN8),-0.035,-0.168,0.021,-0.034,-0.05,0.085,0.015,0.007,0.062,-0.027,-0.044,0.007,-0.071,-0.005,-0.006,-0.024,0.052,0,0.012,-0.021
CD53 (UniProt P19397),0.183,-0.103,-0.049,-0.02,0.004,-0.092,-0.007,0.074,-0.051,-0.06,-0.22,0.087,-0.06,0.009,-0.21,-0.069,-0.032,0.125,-0.006,0.051
CHCHD2 (UniProt Q9Y6H1),0.04,0.103,-0.034,0.026,-0.027,-0.055,-0.004,0.04,-0.058,0.044,0,-0.031,0.027,-0.058,0.087,-0.002,-0.065,-0.049,-0.01,0.061
CKS1B (UniProt P61024),-0.028,0.068,0.094,0.014,0.025,0.041,-0.024,-0.002,0.022,-0.006,0.06,0.059,-0.067,-0.045,-0.01,-0.054,-0.047,-0.057,0.01,-0.1
COPS3 (UniProt Q9UNS2),0.001,-0.017,-0.001,0.054,0,-0.014,-0.017,0.007,-0.038,-0.03,-0.016,0.02,-0.019,-0.025,-0.021,-0.023,-0.037,-0.013,-0.003,0.033
CHAMP1 (UniProt Q96JM3),-0.035,-0.357 (active),0.181,0.016,-0.038,-0.095,0.014,0.063,0.038,-0.302,0.103,-0.007,-0.139,-0.036,-0.064,-0.104,0.053,-0.001,0.048,0.049
CPSF3 (UniProt Q9UKF6),-0.105,-0.252 (active),0.043,-0.013,-0.032,-0.008,0.033,0.014,-0.032,0.003,0.009,-0.086,-0.052,0.04,0.07,-0.098,-0.011,-0.049,0.03,-0.009
COX5B (UniProt P10606),0.06,-0.02,-0.047,0.192,-0.051,-0.043,-0.013,-0.01,-0.037,0.541 (active),-0.076,0.113,-0.018,0.052,0,-0.046,-0.01,0.024,-0.033,0.006
CPT2 (UniProt P23786),0.235,0.912 (active),-0.019,0.011,0.109,0.384,0.088,0.056,-0.136,-0.613 (active),-0.089,-0.136,-0.062,0.032,0.147,-0.164,-0.096,0.363,-0.074,-0.057
CSNK2A1 (UniProt P68400),0.007,0.04,0.002,-0.012,0.003,-0.117,-0.007,0.024,-0.04,-0.233,0.016,0.059,-0.082,-0.019,0.263 (active),-0.113,-0.079,-0.045,-0.038,-0.034
CLPP (UniProt Q16740),-0.03,0.035,-0.045,-0.056,-0.023,-0.015,0.017,-0.035,0,0.081,0,0.009,-0.011,0.067,0.054,-0.017,0.026,-0.028,-0.077,-0.038
"CLUH, A0A494C0R8",0.183,0.42,0.006,-0.017,0.066,0.078,0.116,0.068,0.101,0.203,-0.037,-0.058,-0.009,-0.088,0.09,-0.068,0.16,0.138,0.032,0.102
CASP3 (UniProt P42574),0.012,0.014,-0.033,0.273 (active),0,0.018,-0.021,0.014,-0.097,0.019,0.107,0.048,0.005,0.066,-0.024,-0.002,-0.062,0.001,-0.014,-0.004
